Data: PubChem BioAssay AID701 (PCMD, 2007)
The campaign covered roughly 33,000 compounds. About 70 (0.2%) were called active. Rule as the data show it: active = inhibition above about 30%; inactive = the rest. These entries were drawn from the full list.

target: Coagulation factor XII (Homo sapiens) (UniProt P00748); test: human FXIIa protease inhibitors, primary screen, biochemical, single well (AID 701); conditions: purified human FXIIa, AMC substrate fluorescence, 2 h; at 10 µM; hits give high values;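 also: 0% = enzyme with vehicle only and 100% = no enzyme blank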
Sequence (P00748 20-372 limits assumed): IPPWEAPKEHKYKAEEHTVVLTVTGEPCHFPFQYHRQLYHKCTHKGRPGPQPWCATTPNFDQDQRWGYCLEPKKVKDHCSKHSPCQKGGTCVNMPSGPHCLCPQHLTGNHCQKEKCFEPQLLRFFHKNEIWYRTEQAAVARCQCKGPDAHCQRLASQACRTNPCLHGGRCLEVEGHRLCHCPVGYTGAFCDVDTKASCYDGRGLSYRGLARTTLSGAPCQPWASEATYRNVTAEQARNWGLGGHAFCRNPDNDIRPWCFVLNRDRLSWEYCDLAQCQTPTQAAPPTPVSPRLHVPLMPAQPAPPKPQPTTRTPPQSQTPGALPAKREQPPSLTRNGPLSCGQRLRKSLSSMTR
Sequence (P00748 373-615 limits assumed): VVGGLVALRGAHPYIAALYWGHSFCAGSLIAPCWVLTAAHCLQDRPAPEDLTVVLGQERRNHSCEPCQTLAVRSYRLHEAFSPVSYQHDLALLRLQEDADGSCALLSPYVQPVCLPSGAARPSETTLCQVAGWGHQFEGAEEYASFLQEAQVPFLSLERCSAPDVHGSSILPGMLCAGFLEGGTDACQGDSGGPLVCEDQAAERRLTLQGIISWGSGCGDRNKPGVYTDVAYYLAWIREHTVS

inhibition, inactive:
COc1cc2c(cc1OC)C(C(=O)NCc1ccco1)C1c3ccccc3CCN1C2=O (stereo unspecified) 7.77%
COCCN(C(=O)c1ccco1)c1nnc(-c2ccc(OC)cc2)s1 7.18%
CCCCN1C(=O)CC(N2CCOCC2)C1=O (stereo unspecified) 4.3%
Cc1cccc(NC(=O)Cn2cc(C(=O)c3ccco3)c3ccccc32)c1 -10.1%
Cc1ccc(N(CC(=O)Nc2cc(C)cc(C)c2)S(=O)(=O)c2cccc3nonc23)cc1 17.2%
COc1ccc(-c2cc3nc(C)c(CCC(=O)NC(C)CCc4ccco4)c(C)n3n2)c(OC)c1 (stereo unspecified) -1.94%
CC1=C(C(N)=O)C(c2sccc2C)n2nnnc2N1 (stereo unspecified) 3.63%
CCOC(=O)c1nnn(-c2nonc2-n2cccc2)c1CN1CCC(C(=O)OCC)CC1 0.91%
O=C(CC1(O)C(=O)N(CN2CCOCC2)c2ccccc21)c1ccccc1 (stereo unspecified) -13.4%
CCOCCCNC(=O)C(NC(=O)c1ccc(=O)[nH]c1)c1ccc(C)cc1 (stereo unspecified) -13.5%
CC(O)CN(Cc1ccc(Cl)cc1)CC(C)O (stereo unspecified) 4.36%
COc1ccc(N(CC(=O)NC2CCCCC2)S(=O)(=O)c2c(C)[nH]c(=O)[nH]c2=O)cc1 6%
CC(=O)N1CCCc2cc(S(=O)(=O)CCC(=O)N3CCN(c4ccccc4)CC3)ccc21 -16.3%
O=C1CSC(c2cccc(F)c2)N1c1ccc(O)cc1 (stereo unspecified) 20.5%
CC(=O)c1c(C)[nH]c(C(=O)NCc2ccc(C)cc2)c1C 5.44%
Cn1c(=O)n(CCc2ccccc2)c(=O)c2c1nc1n2CCCN1c1ccccc1 -0.18%
O=C1CSC(c2ccc(Cl)cc2)N1 (stereo unspecified) -6.79%
OC(COc1cccc(OCC(O)CN2CCCC2)c1)CN1CCCC1 (stereo unspecified) 1.91%
COc1cccc(NC(=O)Cc2ccc(C)cc2)c1 3.98%
COc1cc(CC(=O)NCc2cccs2)cc(OC)c1OC 12%
Brc1ccc(Nc2c3c(nc4ncnn24)CCC3)cc1 -0.85%
CCN1CCN(C(c2cccnc2)c2cc(Cl)c3cccnc3c2O)CC1 (stereo unspecified) 11.8%
O=S(=O)(NCCNS(=O)(=O)c1ccccc1)c1ccccc1 15.1%
CCC(=O)NC(Nc1cc(C)ccn1)(C(F)(F)F)C(F)(F)F 5.79%
CCCNC(=O)c1ccccc1NC(=O)CSCc1ccc(OC)cc1 0.92%
CCCNC(=O)CN(Cc1ccccc1F)S(=O)(=O)c1ccc(C)cc1 16.6%
CC(=O)Nc1ccc(S(=O)(=O)N2CCSCC2)cc1 3.77%
Cc1cc(SCC(=O)c2ccccc2)nc(SCC(=O)c2ccccc2)n1 -15.6%
Cc1ccc(CCN2CC(C(=O)O)CC2=O)cc1 (stereo unspecified) 9.91%
O=C(NCCc1ccccc1)c1ccc(OCCOc2ccccc2)cc1 5.87%
CCOC(=O)c1[nH]cnc1C(=O)NC1CCCCC1 1.72%
COCCn1c(SCc2nc3cc(OC)c(OC)cc3c(=O)[nH]2)nnc1-c1ccncc1 3.73%
Cn1nnnc1SCC(=O)Nc1ccccc1C(=O)NC1CC1 -1.23%
O=S(=O)(N1CCCCC1)N1CCNCC1 4.16%
Cc1cc(C(=O)OC(C)C(=O)Nc2cccc(S(=O)(=O)N3CCOCC3)c2)c(C)o1 (stereo unspecified) 8.04%
CCn1c(SCC(=O)Nc2ccc(OC)c(OC)c2)nnc1-c1c[nH]c2ccccc12 5.25%
COc1cc(OC)cc(-c2cc3nc(C4CCN(C(=O)OC(C)(C)C)CC4)cc(=O)n3[nH]2)c1 -5.3%
COc1ccc(C2=NOC3(CC(=O)N(c4ccc(Cl)cc4)C3=O)C2)c(OC)c1 (stereo unspecified) -13.9%
Cc1cccc(-n2ncc3c(N4CCc5ccccc54)ncnc32)c1 4.16%
Cn1ccs/c1=N\S(=O)(=O)c1ccc(C(C)(C)C)cc1 6.13%
CC(CN1CCOCC1)c1ccccc1 (stereo unspecified) 7.84%
CCn1c(=O)c(=O)n(CC)c2cc(S(=O)(=O)N3CCc4ccccc43)ccc21 8.33%
COc1ccc(OCCCON2C(=O)c3ccccc3C2=O)cc1 3.44%
Cc1ccc(OCC(=O)N/N=C\c2ccco2)c(C)c1 5.38%
CCOCCOC(=O)C1=C(C)N(C)C(=O)NC1c1ccccc1F (stereo unspecified) 2.69%
O=C(NCc1ccccc1)C1CCCN(S(=O)(=O)c2cccs2)C1 (stereo unspecified) 3.39%
O=C(Nc1cc(-c2nn(CC(=O)N3CCCCC3)c(=O)c3ccccc23)ccc1N1CCOCC1)c1ccc(Cl)cc1 -11%
CC1CCCCC1NC(=O)C1CCCN1S(=O)(=O)c1cccc2nsnc12 (stereo unspecified) 10.7%
CC1CC(C)CN(C(=O)CSc2nnc(CSc3ncccn3)n2C)C1 (stereo unspecified) 1.36%
CCn1c(C)nc2cc(C(=O)NNS(=O)(=O)c3ccc(C)cc3C)ccc21 5.64%
COc1ccc(-n2c(C)csc2=S)cc1 1.97%
CCCCCN1CC(O)=C(c2ccccc2)C1=N -12.2%
O=C(Nc1cc2ccccc2oc1=O)C1CCCCC1 6%
Cc1nnc(SCC(=O)N2CCc3ccccc3C2)s1 -10.1%
Cc1ccc(CNC(=O)CCNS(=O)(=O)c2cccc3nonc23)cc1 7.33%
Cc1ccc(-n2c(CNc3ccc(F)cc3)nnc2SCC(=O)N2CCOCC2)cc1 0.69%
CCOC(=O)c1c(NC(C)=O)sc2c(O)c(Br)ccc12 5.45%
CCOC(=O)CN(Cc1ccc(OC)c(OC)c1)S(=O)(=O)c1ccc(OC)cc1 8.43%
CS(=O)(=O)N(CC(=O)N1CCN(Cc2ccccc2)CC1)c1ccc2c(c1)OCCO2 21.1%
COc1ccc(C2C(C#N)=C(/N=C/N3CCOCC3)OC3=C2C(=O)CC(C)(C)C3)cc1OC (stereo unspecified) 8.48%
COC(=O)CSc1snnc1-c1ccc(Cl)c(Cl)c1 5.67%
